This is part of a sample that, as a whole, favours compounds with a hit. Of some 83,000 tested, about 20% had one in any assay.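 The test compound was applied at a single concentration to cells in 96-well plates for 48 hours, and percent growth was recorded.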 Unmarked numbers belong to inactive results. Calls of active or inactive are those of the source. Rule for the calls: active = growth percent below 10; inactive = the rest.
Experiments:
Assay in all cases: NCI-60 one-dose screen, 48 h (100 = growth as untreated, 0 = no growth, -100 = all killed)
Conditions in all cases: 10 µM unless noted
[1] = system: HCT-15 colon
[2] = system: HT29 colon
[3] = system: SNB-75 CNS
[4] = system: SNB-19 CNS
[5] = system: U251 CNS
[6] = system: PC-3 prostate
[7] = system: UACC-62 melanoma
[8] = system: LOX IMVI melanoma
[9] = system: SK-MEL-28 melanoma
[10] = system: SK-MEL-5 melanoma

SMILES	growth [1]	growth [2]	growth [3]	growth [4]	growth [5]	growth [6]	growth [7]	growth [8]	growth [9]	growth [10]
OC(c1ccccc1)C(NC(Cc1ccccc1)c1ccccc1)c1ccccc1 (stereo not given)	89.2%	71.3%	90.9%	87.6%	86.4%	80.5%	69.4%	89.2%	97.8%	
CC/C=C\C[C@@H]1C/C=C2/C(=O)C=C[C@H]2C/C=C\CCCC(=O)O1	-43.5% (active)	-72.4% (active)	32.2%	-31.4% (active)	-94.2% (active)	-37.6% (active)	-61.1% (active)	-77.1% (active)	-75.6% (active)	
Cc1c(C(=O)NCCCc2ccccc2)sc2ncc(-c3ccc(Br)cc3)n12	104%	120%	98.4%	101%	100%		95.7%	99.1%	104%	101%
Nc1ccc(Sc2ccc([N+](=O)[O-])c3nonc23)cc1	58.2%	70.8%	90.7%	95.6%	90.9%		84.5%	80.3%	102%	88.1%
C/C(=N/NC(N)=S)c1sc(Nc2cccc(Cl)c2)nc1C	57.8%	79%	120%	87.9%	89.8%		92.9%	63.6%	94.8%	87.1%
Cc1cc(O)c(C2=NN(c3ccc(S(N)(=O)=O)cc3)C(c3ccccc3O)C2)cc1Cl (stereo not given)	17.5%	-18.4% (active)	41.5%	65.4%	2.38% (active)		21.3%	-89.6% (active)	53.9%	36.8%
CCOC(=O)CC1C(COC(=O)NC)OC(n2cnc3c(NC(=O)Nc4ccccc4)ncnc32)C1O[Si](C)(C)C(C)(C)C (stereo not given)	52.2%	8.8% (active)	45.4%	99.1%	52%		65.1%	48.6%	71.9%	23.5%
O=C(Nc1c2ccccc2nc2ccccc12)c1ccccc1CN1C(=O)c2ccccc2C1=O	19.2%	11.2%	60.1%	32.9%	27.1%		58.8%	22%	56.7%	39.5%
CN(C(=O)NCc1cccc(F)c1Cl)[C@H](COC(=O)Nc1cc2ccccc2cn1)CC(O)CO (stereo not given in full)	101%	99.4%	-21.4% (active)	97.2%	74%		106%	61.9%	119%	103%
N#Cc1cccc(NC(=O)c2cc(-c3ccc(F)cc3F)ccc2O)c1	13.3%	104%	11.5%	13.7%	13%		13.7%	13.2%	25.6%	-98.5% (active)
COc1ccc2sc3c(NCCO)nc4ccccc4c3c(=O)c2c1	81%	101%	103%	95.4%	93.1%		94.5%	88%	122%	93.7%
CCCCCCCCCCCCCCCCCCOc1ccc(CC(=O)OCC[N+]2(C)CCCCC2)cc1	97.5%	91.4%	102%	87.5%	91.9%		88.8%	94.7%	106%	100%
Cc1ccc2sc3c(NCCN)nc4ccccc4c3c(=O)c2c1	29%	10.8%	77.2%	81%	49.7%		99.4%	15.6%	111%	95.6%
Cc1c(C(=O)/C=C/Nc2c(Cl)cc(S(N)(=O)=O)cc2Cl)sc2nc3ccccc3n12	105%	108%	93.6%	99.3%	107%		101%	97.3%	103%	104%
Cc1nc(NC(=O)COc2ccc(/C=C3\Cc4ccc(Cl)cc4C3=O)cc2)sc1C	104%		108%	106%	99.4%	91.9%	98.8%	72.7%	132%	111%

From PubChem BioAssay (NCI)
